PINK1 expr mod: changes PINK1 expression | PINK1 immunofluorescence, high-content cytometry, 24 h | Potency, µM (doses to about 76.6 µM), hits mostly activators | 410,000 compounds, 0.2% hits | AID 624263; active means well fitted activation curve with a large enough effect; inconclusive means small, poorly fitted or top-dose-only effect; cell line not stated here; further: nearly all actives have a fitted effect of over 65% in size
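PINK1 protein level read as immunofluorescence by microplate cytometer in a fixed, stained stable cell line after 24 h exposure to five compound concentrations, with CCCP as control.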
TSG101-PTAP inh: blocks PTAP/TSG101 interaction to inhibit HIV-1 budding | Fluorescence polarization, FITC-PTAP peptide / Tsg101 binding | Q99816 | Potency, µM (series often up to 115 µM), hits mostly inhibitors | AID 493005 | 340,000 tested, under 10 active; active means well fitted inhibition curve with a large enough effect in the main read-out, with a control signal flat, not every such curve was filed as active; inconclusive means small, poorly fitted or top-dose-only effect, or effect the other way, or a change in a side signal; inactive means no such curve, though single readings can be large or run the other way
Target sequence (Q99816 whole entry, looked up): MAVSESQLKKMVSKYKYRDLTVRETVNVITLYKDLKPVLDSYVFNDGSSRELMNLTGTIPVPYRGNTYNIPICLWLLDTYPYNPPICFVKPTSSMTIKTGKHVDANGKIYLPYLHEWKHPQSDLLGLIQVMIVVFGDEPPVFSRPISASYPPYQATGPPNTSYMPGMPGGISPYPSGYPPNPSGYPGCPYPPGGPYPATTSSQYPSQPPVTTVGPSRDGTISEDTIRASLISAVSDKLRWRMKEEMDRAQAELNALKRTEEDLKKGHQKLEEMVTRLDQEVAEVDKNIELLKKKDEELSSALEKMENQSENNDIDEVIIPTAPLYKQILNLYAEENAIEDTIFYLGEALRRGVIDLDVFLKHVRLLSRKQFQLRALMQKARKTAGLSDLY
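Compounds were pin-transferred onto Tsg101 binding domain (10 uM final) in HEPES pH 7.5 buffer, then FITC-PTAP peptide was added at 50 nM final. After 20 min at RT, polarization reported peptide displacement across a qHTS concentration series.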
KB-3-1 tox: kills parental KB-3-1 adenocarcinoma cells. 400,000 compounds, 1.4% hits. Potency, µM (series often up to 46.1 µM), most hits filed as cytotoxic. AID 1347075. KB-3-1 viability, CellTiter-Glo ATP luminescence, 72 h; further: nearly all actives have a fitted effect of over 60% in size
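Cytotoxicity in the drug-sensitive parental line KB-3-1 was scored as loss of CellTiter-Glo luminescence following 72 h incubation with compound. Values come from curve fitting of normalized concentration-response data.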
KB-V1 cytotox: kills drug-selected multidrug resistant KB-V1 cells; 400,000 compounds, 3.4% hits; KB-V1 MDR cells viability, CellTiter-Glo, 72 h; Potency, µM (highest dose often 46.1 µM), most hits filed as cytotoxic; further: nearly all actives have a fitted effect of over 60% in size
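Cytotoxicity via CellTiter-Glo luminescence after 72 h compound exposure at 37 degrees C. Cells: drug-selected KB-V1 line, DMEM phenol-red free plus 10% FBS. Compounds tested at multiple concentrations; normalized data fitted to concentration-effect curves.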
MCF10A rereplic: inducers of DNA re-replication in MCF 10A breast cells. MCF 10A DNA re-replication, Hoechst nuclear intensity, 48 h. Potency, µM (doses to about 46.1 µM), actives largely listed as activators. 350,000 compounds, 2.9% hits. AID 624296; further: nearly all actives have a fitted effect of over 50% in size
SW480 rerep: inducers of DNA re-replication in SW480 colon cancer cells. SW480 DNA re-replication, Hoechst DNA content imaging, 48 h. Potency, µM (doses to about 46.1 µM), hits mostly activators. 340,000 compounds, 1.8% hits. AID 624297; further: nearly all actives have a fitted effect of over 55% in size
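First, 250 cells per well were seeded. Next, compound or vehicle (23 nL) was pinned in, plates sat 48 hr at 37 C. Finally Hoechst was added for 40 min before fluorescence scanning.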
Large screens that a line does not name were inactive. This is a sample that favours compounds with a hit; in the whole collection about 6.8% have one here. Unless noted, the call rests on the fitted dose curve; in most records, active means well fitted curve in the direction sought with a large enough effect; inconclusive means small, poorly fitted or top-dose-only effect, or another doubt; inactive means no such curve, though single readings can be large; an effect the other way counts as inactive or inconclusive.

O=C(Nc1cccc(-c2nc3ccccc3[nH]2)c1)c1cccc(NC(=O)c2ccco2)c1	KB-3-1 tox inconclusive, MCF10A rereplic inconclusive, SW480 rerep 14.6µM
CCn1c(-c2ccccc2F)nc2cc(NC(C)=O)cc(C(=O)N3CCC[C@H]3C(=O)OC)c21	none (no result: TSG101-PTAP inh, KB-3-1 tox, KB-V1 cytotox, MCF10A rereplic, SW480 rerep)
COC(=O)C1=CN(Cc2ccc(OC)c(OC)c2)C=C(C(=O)OC)C1c1ccc(F)cc1	KB-3-1 tox inconclusive, MCF10A rereplic 18µM, SW480 rerep 21µM
O=C(Cn1ccc2cc(S(=O)(=O)N3CCCC3)ccc21)NCc1ccc(Cl)cc1	none (no result: TSG101-PTAP inh, MCF10A rereplic, SW480 rerep)
CCN(C(=O)C(NS(=O)(=O)c1cccc2nsnc12)c1ccccc1)c1ccccc1 (stereo not given)	none (no result: TSG101-PTAP inh, MCF10A rereplic, SW480 rerep)
CCc1ccc(NC(=O)c2cccc(N3CCCS3(=O)=O)c2)cc1	none (no result: TSG101-PTAP inh, MCF10A rereplic, SW480 rerep)
C[C@@H]1OC(OC2C(OC3CC[C@@]4(C)C5CC=C6C7CC(C)(C)CC[C@@]7(C(=O)O)CCC6(C)C5(C)CCC4[C@]3(C)CO)OCC(O)C2O)C(O)C(O)C1O (stereo not given in full)	none (no result: TSG101-PTAP inh, KB-3-1 tox, KB-V1 cytotox, MCF10A rereplic, SW480 rerep)
Cc1cc(=O)n2c(C(=O)Nc3ccc(F)c(Cl)c3)c(C(=O)Nc3cccc(C)c3C)sc2n1	none (no result: TSG101-PTAP inh, MCF10A rereplic, SW480 rerep)
CC(C)(C)c1ccc(-c2nnc(-c3ccccc3NC(=O)c3ccc(F)cc3F)o2)cc1	none (no result: TSG101-PTAP inh, MCF10A rereplic, SW480 rerep)
N#Cc1c(N)nc2c(c1-c1cccs1)CCCC2	none
CCOc1ccccc1NC(=O)C(OC(=O)c1cnccn1)c1ccccc1 (stereo not given)	KB-V1 cytotox 18.4µM
O=S(=O)(c1cccc(Cl)c1)N1CCC(c2nc3ccccc3[nH]2)CC1	KB-V1 cytotox 8.2µM
CCNC(=O)N1c2ccc(OCC)cc2C(C)=CC1(C)C	MCF10A rereplic 14.1µM
CCOc1ccc(NC(=O)c2sc3nc(N4CCOCC4)c4c(c3c2N)CCCC4)cc1	MCF10A rereplic 23µM, SW480 rerep 2.9µM
COc1ccc(/C=N\N=C2/SC(CC(=O)O)C(=O)N2c2ccc(O)cc2)cc1 (stereo not given)	MCF10A rereplic 16µM
Cc1nn(-c2ccccc2)c2sc(C(=O)NC3CC3)cc12	MCF10A rereplic 12µM
COC(=O)C1N[C@@H]([C@@H](NC(=O)COc2ccccc2)C(=O)NCc2ccsc2)SC1(C)C (stereo not given in full)	KB-V1 cytotox inconclusive, MCF10A rereplic inconclusive
CCc1ccc(CN(C(=O)Nc2cccc(Cl)c2)c2ccccn2)cc1	none (no result: TSG101-PTAP inh, MCF10A rereplic, SW480 rerep)
COc1ccc(C(=O)Nc2nc3cc4c(cc3s2)OCCO4)c(OC)c1	MCF10A rereplic 4.11µM
C=C1C(=O)O[C@@H]2[C@H]1CC[C@H](C)[C@]1(O)CCC(=O)[C@@]21C	KB-3-1 tox inconclusive, MCF10A rereplic 23.1µM, SW480 rerep inconclusive
COc1ccc(NC(=O)c2oc3ccccc3c2NC(=O)Cc2cccs2)c(OC)c1	none (no result: TSG101-PTAP inh, MCF10A rereplic, SW480 rerep)
COc1ccc(NC(=O)c2sc(=O)n(Cc3ccc(SC)cc3)c2C)cc1OC	KB-V1 cytotox inconclusive (no result: TSG101-PTAP inh, MCF10A rereplic, SW480 rerep)
COc1cc(CNC(C)(C)CO)cc(Br)c1OCc1ccc(Cl)cc1	KB-3-1 tox inconclusive, KB-V1 cytotox 23µM, MCF10A rereplic inconclusive, SW480 rerep inconclusive
O=C(OCc1ccc(Br)cc1)c1ccncc1	SW480 rerep inconclusive
Cc1c(C(=O)NCCN2CCC(c3ccccc3)CC2)cnn1-c1nccc(-c2cccs2)n1	none (no result: TSG101-PTAP inh, KB-3-1 tox, KB-V1 cytotox, MCF10A rereplic, SW480 rerep)
COc1ccc2cc(CN(CC3CCCO3)S(=O)(=O)c3ccc(C(C)=O)cc3)c(=O)[nH]c2c1 (stereo not given)	none (no result: PINK1 expr mod)
Cn1c(CN2CCOCC2)nc2cc(NC(=O)c3ccc(F)cc3)ccc21	KB-V1 cytotox 16.4µM (no result: PINK1 expr mod)
C=Cc1ccc(Cn2nc(-c3ccc(C)cc3)ccc2=O)cc1	MCF10A rereplic inconclusive, SW480 rerep 16.4µM
N=c1c2c(-c3ccccc3)c(-c3ccccc3)n(Cc3ccco3)c2ncn1CCCn1ccnc1	KB-3-1 tox inconclusive, KB-V1 cytotox 16.4µM, MCF10A rereplic inconclusive, SW480 rerep inconclusive
Fc1cccc(NC(=S)NC2CCCCCCC2)c1	PINK1 expr mod 15.8µM, MCF10A rereplic inconclusive
Cc1cccc(OCC(=O)N2CCN(c3nnc(-c4ccccc4)c4ccccc34)CC2)c1	KB-V1 cytotox inconclusive

Compound activity as filed in PubChem BioAssay.
